Most compounds without a hit are left out; they make up all but 1.1% or so of the library.
COUP-TFII inh = inhibitors of human COUP-TFII (NR2F2); P24468; HEK293T NGFI-A luciferase reporter, luminescence; inhibition, % at 8.6 µM; 370,000 compounds, 0.7% hits; AID 686940;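 active means inhibition above a per-plate cutoff, mean inhibition of test wells between control levels plus 3 SD, cut at about 38% in these data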;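 further: cells cotransfected with COUP-TFII expression vector driving the NGFI-A reporter; 0% = median of COUP-TF2 test wells and 100% = reporter-only cells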
SRC3 inh = human NCOA3 inhibition; inhibition, % at 3.6 µM; Q9Y6Q9; 360,000 compounds, 0.17% hits; HEK293 GAL4-SRC3 luciferase reporter, luminescence;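 active means inhibition above a per-campaign cutoff, the mean of all compounds plus 3 SD, cut at about 60% in these data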;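 further: 0% = DMSO-treated cells and 100% = gossypol-treated cells at 36 µM; higher means less SRC3-driven luciferase light from the GAL4 reporter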
NCOA1 inh = human NCOA1 inhibition | Q15788 | 360,000 compounds, 0.12% hits | AID 588354 | HEK293 GAL4-SRC1 luciferase reporter, luminescence | inhibition, % at 3.6 µM;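 active means inhibition above the campaign mean plus 3 SD, with each screening campaign given its own cutoff, cut at about 60% in these data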;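 further: 0% = DMSO treated cells and 100% = gossypol at 36 µM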
SRC2 inh = inhibits human steroid receptor coactivator 2; Q15596; HEK293 GAL4-SRC2 luciferase reporter, luminescence; inhibition, % at 9 µM; 370,000 compounds, 0.17% hits; AID 651957;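 active means inhibition above the mean inhibition of all tested compounds plus 3 SD, set per campaign, cut at about 52% in these data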;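 further: 0% = DMSO treated cells and 100% = cells given Gossypol at 36 µM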
LRH-1 inv ag = suppresses constitutive activity of human LRH-1; HEK293T StAR-luciferase reporter, LRH-1 transfected, 24 h; inhibition, % at 3.6 µM; 360,000 compounds, 0.13% hits;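 active means inhibition above the mean inhibition of all tested compounds plus 3 SD, cut at about 73% in these data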;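 further: 0% = DMSO wells and 100% = reporter-only cells lacking LRH-1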
GalR3 antag = antagonists of human GalR3; inhibition, % at 3 µM; 360,000 compounds, 0.44% hits; HEK293 GalR3-CNG cAMP membrane potential fluorescence; galR3 body fused to GalR1 C-terminus;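 active means inhibition above the screen-wide average plus 3 SD, cut at about 13% in these data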;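 further: forskolin and galanin both at EC90 stimulate the cells; cAMP rise reported by CNG channel membrane potential dye signal; 0% = forskolin plus galanin with DMSO and 100% = forskolin alone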
Gal4-VP16 ctr = VP16 inhibition counter-screen for COUP-TFII. HEK293 Gal4-VP16 luciferase reporter, luminescence. inhibition, % at 8.5 µM. shares compounds with COUP-TFII inh. 2,500 compounds, 25% hits; in the data active means inhibition above about 13%
NR2F2 inh conf = COUP-TFII (NR2F2) inhibition, confirmation assay | shares compounds with COUP-TFII inh | HEK293 NGFI-A luciferase reporter, luminescence | inhibition, % at 8.5 µM | 2,500 compounds, 45% hits | AID 687008;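 active means mean inhibition over three repeats above a set limit taken from the earlier primary screen, cut at about 38% in these data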;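 further: 100% = cells given the luciferase reporter alone without the COUP-TF2 vector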
The depositor's hits bear a star.

How did COc1cccc(C(=O)N2CCN(C(=O)c3cccc4ccccc34)CC2)c1OC do in these assays?
COUP-TFII inh: 5.9; SRC3 inh: 16.4; NCOA1 inh: -6.7; SRC2 inh: -2.2; LRH-1 inv ag: -17.6; GalR3 antag: 0.0

Results for O=C(Nc1ccc(N2CCN(C(=O)c3ccco3)CC2)c(Cl)c1)c1cc2ccccc2o1 ?
COUP-TFII inh: 63.5*; SRC3 inh: 31.7; NCOA1 inh: 35.9; SRC2 inh: 44.9; LRH-1 inv ag: 14.2; GalR3 antag: -0.1; Gal4-VP16 ctr: 5.2; NR2F2 inh conf: 51.2*

What do the screens show for `COc1ccc2c(c1)/C(=C\c1cccc(/C=C3/C(=O)Nc4ccc(OC)cc43)n1)C(=O)N2`?
COUP-TFII inh: 69.8*; SRC3 inh: 19.0; NCOA1 inh: 3.3; SRC2 inh: 54.8*; LRH-1 inv ag: 22.1; GalR3 antag: -1.2; Gal4-VP16 ctr: 75.1*; NR2F2 inh conf: 95.3*

How did CC(=O)c1ccc2c(c1)N(Cc1ccccc1Cl)C(=O)C(C)S2 (configuration not stated) do in these assays?
COUP-TFII inh: 84.3*; SRC3 inh: -19.0; NCOA1 inh: 7.0; SRC2 inh: 26.6; LRH-1 inv ag: 39.3; GalR3 antag: -6.9; Gal4-VP16 ctr: 3.8; NR2F2 inh conf: 9.3

What do the screens show for `CC(C)OCCCNc1ncnc2c1[nH]c1ccccc12`?
COUP-TFII inh: 65.9*; SRC3 inh: 6.9; NCOA1 inh: 5.1; SRC2 inh: 4.1; LRH-1 inv ag: 13.0; GalR3 antag: -6.8; Gal4-VP16 ctr: -33.8; NR2F2 inh conf: 37.2

How did COc1cccc(N2CCN(c3ncnc4c3[nH]c3ccccc34)CC2C)c1 (configuration not stated) do in these assays?
COUP-TFII inh: 75.8*; SRC2 inh: 60.8*; GalR3 antag: -5.0; Gal4-VP16 ctr: 19.3*; NR2F2 inh conf: 84.0*

Results for COc1ccc2cc3c(N)nn(C(=O)c4ccc(F)cc4)c3nc2c1 ?
COUP-TFII inh: 34.2; SRC3 inh: 48.7; NCOA1 inh: 60.1; SRC2 inh: 30.7; LRH-1 inv ag: 19.7; GalR3 antag: -2.5

How did COc1ccc(/C=C/c2nc3ccccc3n2C)cc1 do in these assays?
COUP-TFII inh: 63.7*; SRC3 inh: 26.8; NCOA1 inh: 6.5; SRC2 inh: 58.4*; LRH-1 inv ag: -31.2; GalR3 antag: -7.5; Gal4-VP16 ctr: 7.0; NR2F2 inh conf: 39.4*

How did C=CCn1c(SCc2ccc(C(=O)Nc3nccs3)cc2)nnc1-c1ccc(C)c(Cl)c1 do in these assays?
COUP-TFII inh: 39.7*; SRC3 inh: 18.9; NCOA1 inh: -4.2; SRC2 inh: 21.6; LRH-1 inv ag: -0.1; GalR3 antag: -4.9; Gal4-VP16 ctr: -11.9; NR2F2 inh conf: 20.9

What do the screens show for `Cc1cc(=O)n(C)c2ccccc12`?
COUP-TFII inh: -20.4; SRC3 inh: -3.1; NCOA1 inh: 6.0; SRC2 inh: -28.1; LRH-1 inv ag: 7.4; GalR3 antag: 0.8

Results for CCn1nc(C)c(CNC(=O)c2cc(COc3ccc(F)cc3Cl)on2)c1C ?
COUP-TFII inh: 41.1*; SRC3 inh: 41.9; NCOA1 inh: 27.2; SRC2 inh: 32.7; LRH-1 inv ag: 11.0; GalR3 antag: 3.9; Gal4-VP16 ctr: 8.9; NR2F2 inh conf: 43.9*

What do the screens show for `O=C(O)c1ccccc1C(=O)Nc1ccc(Oc2ccc3ccccc3c2)cc1`?
COUP-TFII inh: 65.8*; SRC3 inh: 3.8; NCOA1 inh: -3.6; SRC2 inh: 47.2; LRH-1 inv ag: 29.8; GalR3 antag: -2.0; Gal4-VP16 ctr: 9.1; NR2F2 inh conf: 7.1

How did COc1ccc(C(=O)CN2C(=O)c3ccccc3S2(=O)=O)cc1 do in these assays?
COUP-TFII inh: 90.9*; SRC3 inh: 60.6; NCOA1 inh: 58.1; SRC2 inh: 80.7*; LRH-1 inv ag: 35.1; GalR3 antag: 1.4; Gal4-VP16 ctr: 51.9*; NR2F2 inh conf: 76.7*

How did COc1ccc(Cn2c(/C=C/c3ccccc3)nc3ccccc32)cc1 do in these assays?
COUP-TFII inh: -56.2; SRC3 inh: -86.4; NCOA1 inh: -109.6; SRC2 inh: -55.0; LRH-1 inv ag: -104.0; GalR3 antag: -9.9

How did COc1ccc(NS(=O)(=O)c2ccc(-c3cnc(C4CC4)o3)cc2)cc1OC do in these assays?
COUP-TFII inh: 56.4*; SRC3 inh: 23.1; NCOA1 inh: 26.1; SRC2 inh: 31.3; LRH-1 inv ag: 66.7; GalR3 antag: 8.1; Gal4-VP16 ctr: 0.9; NR2F2 inh conf: 49.7*

Results for Oc1ccc(Oc2ccc3c(C(F)(F)F)cc(C(F)(F)F)nc3n2)cc1 ?
COUP-TFII inh: 49.2*; SRC3 inh: 23.5; NCOA1 inh: -3.2; SRC2 inh: 11.0; LRH-1 inv ag: 18.4; GalR3 antag: -6.5; Gal4-VP16 ctr: -11.9; NR2F2 inh conf: 37.4*

Results for OCC1OC(n2cnc3c(NC4CCCC4)ncnc32)C(O)C1O (configuration not stated) ?
COUP-TFII inh: -57.7; SRC3 inh: -44.8; NCOA1 inh: -43.1; SRC2 inh: -36.3; LRH-1 inv ag: -4.8; GalR3 antag: -1.5

What do the screens show for `O=C(COC(=O)c1ccc(Sc2ncn[nH]2)c([N+](=O)[O-])c1)Nc1ccc(Cl)c(Cl)c1`?
COUP-TFII inh: -13.6; SRC2 inh: -5.7

What do the screens show for `Cc1ccc(C#N)c(SCc2nnc(-c3ccc(Cl)cc3)o2)n1`?
COUP-TFII inh: 77.2*; SRC3 inh: 75.0*; NCOA1 inh: 68.5*; SRC2 inh: 54.5*; LRH-1 inv ag: 72.0; GalR3 antag: -0.1; Gal4-VP16 ctr: 45.4*; NR2F2 inh conf: 89.5*

How did O=C(OC12CCCN(C1)/C(=C/c1cccc(Cl)c1)C2)c1ccccc1 (configuration not stated) do in these assays?
COUP-TFII inh: 7.3; SRC2 inh: 12.5

How did Cc1nc(N2CCN(C(=O)COc3ccccc3C)CC2)c2c3c(sc2n1)CCCC3 do in these assays?
COUP-TFII inh: 75.7*; Gal4-VP16 ctr: -7.5; NR2F2 inh conf: -17.5

What do the screens show for `O=C(c1ccccc1)c1nn(-c2ccc(Cl)cc2)c(=O)cc1C(F)(F)F`?
COUP-TFII inh: 40.5*; SRC3 inh: 63.6*; NCOA1 inh: 25.7; SRC2 inh: 68.9*; LRH-1 inv ag: 84.9*; GalR3 antag: 1.7; Gal4-VP16 ctr: 50.2*; NR2F2 inh conf: 62.4*

What do the screens show for `CC(C)c1c(C(=O)N/N=C/c2ccc3c(c2)OCO3)nnn1-c1nonc1N`?
COUP-TFII inh: 0.7; SRC3 inh: 13.1; NCOA1 inh: -16.4; SRC2 inh: -0.2; LRH-1 inv ag: -12.9; GalR3 antag: -3.8

Results for CCc1cc(C(=O)c2ccccc2OC)c(N)s1 ?
COUP-TFII inh: 14.7; SRC3 inh: 3.5; NCOA1 inh: -7.6; SRC2 inh: 3.5; LRH-1 inv ag: 7.6; GalR3 antag: -4.2
